A selection: hits, their analogues and other compounds. The true share with any hit is near 2.4%.
NOD2 RIPK2 PPI: NOD2-RIPK2 binding disruptors in cells, primary screen, fluorescence, CHO cells, BLA complementation; Receptor-interacting serine/threonine-protein kinase 2 (Homo sapiens), O43353; CCF4 ratio; inhibition, % at 4.98 µM; 0.38% of 360,000 active; AID 624267, 2012; in the data active = inhibition above about 21%;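 note: 0% = vehicle only and 100% = reference blocker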
ABHD5 PLIN5 PPI: ABHD5-PLIN5 interaction inhibitors, primary screen, cell lysate, split luciferase complementation, luminescence; inhibition, % at 4 µM; Perilipin-5 (Homo sapiens) + 1-acylglycerol-3-phosphate O-acyltransferase ABHD5 (Homo …; AID 602281, 2012; Split G. princeps luciferase complementation, 4 h; 0.78% of 360,000 active;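 active = inhibition above the mean inhibition across every tested compound plus 3 SD, cut at about 22% in these data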;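 note: 0% = DMSO only wells and the 100% control is not disclosed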
CRFR2-BP antag: antagonists of CRF-BP/CRF-R2 complex, primary screen, cell-based, HEK293, calcium dye fluorescence, uHTS; AID 588475, 2011; 0.59% of 350,000 active; inhibition, % at 11.8 µM; CRF-induced calcium fluorescence;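 active = inhibition of the ligand-induced calcium signal above about 50% at the single tested concentration, limit read from the data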
TLR9-MyD88 block: inhibitors of TLR9-MyD88 association in cells, primary screen, cell-based, CHO, BLA complementation, fluorescence. inhibition, % at 4.98 µM. AID 504734, 2011. Toll-like receptor 9 (Homo sapiens) + Myeloid differentiation primary response protein …. 0.21% of 340,000 active. CCF4 FRET ratio;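 active = inhibition above the mean over all tested compounds plus 3 SD, cut at about 21% in these data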;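 note: 0% = DMSO only wells and 100% = clavulanate BLA inhibitor control wells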
HTR2A ag: mouse Htr2a agonists via beta-arrestin recruitment, primary screen, cell-based, luminescence; 5-hydroxytryptamine receptor 2A (Mus musculus), P35363; CHO-K1 mHTR2A beta-arrestin complementation; percent of 30 µM serotonin response; activation, % at 7.6 µM; 0.66% of 360,000 active;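 active = activation above a run cutoff, the mean activation of all tested compounds plus 3 SD, cut at about 14% in these data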;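 note: 0% = plate median of compound wells and 100% = 30 µM serotonin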
TLR4-MyD88 BLA: inhibitors of TLR4-MyD88 association in cells, primary screen, cell-based, HeLa CL3-4, BLA complementation, FRET ratio; inhibition, % at 8.4 µM; HeLa CL3-4 TLR4/MyD88 BLA complementation; AID 861, 2007; Toll-like receptor 4 (Homo sapiens) + Myeloid differentiation primary response protein …; 0.18% of 200,000 active; in the data active = inhibition above about 25%;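 note: 0% = vehicle and 100% = reference inhibitor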
Starred values were filed as active, the others as inactive; nt = no result shown.

SMILES	NOD2 RIPK2 PPI	ABHD5 PLIN5 PPI	CRFR2-BP antag	TLR9-MyD88 block	HTR2A ag	TLR4-MyD88 BLA
Cc1ccc(NC2=C(Cl)C(=O)c3ccccc3C2=O)cc1	-3	1	91*	-7	-1	-7
N#C/C(=C/c1ccc(N2CCCCCC2)o1)c1cccc(F)c1	13	59*	9	4	1	18
CC[C@@H](C)[C@@H]1CN([C@@H](CN2CCC[C@H]2CN2C(N)=NC[C@H]2CC(C)C)C(C)C)C(=N)N1CCc1ccc(Cl)c(Cl)c1	-4	13	63*	0	-2	nt
CCC(=O)Nc1ccc(C(=O)NNC(=O)CCCCC(=O)NNC(=O)c2ccc(NC(=O)CC)cc2)cc1	-5	13	12	-10	3	nt
COc1ccc(-c2nnc(SCC(=O)N3CCN(c4ccccc4)CC3)o2)cc1OC	-6	-1	-11	-14	4	3
CCOCCCNC(=O)C(c1ccc(Cl)cc1)N(Cc1ccc2c(c1)OCO2)C(=O)CNC(C)=O (stereo not drawn)	7	3	1	9	0	4
O=C(c1ccccc1)c1nc2ccccc2[nH]c1=O	-7	-5	67*	3	-6	-1
COc1ccc(Cc2c(-c3ccccc3)nc3ccc(Br)cn23)c(C)c1	-3	-12	nt	nt	-1	nt
COc1ccc([N+](=O)[O-])cc1CN1CCN(c2ncc(Cc3ccccc3)cn2)CC1	-7	7	nt	nt	2	nt
O=C(Nc1ccc2c(c1)OCO2)c1cc(C2CCCCN2C(=O)c2ccc(Cl)cc2)on1 (stereo not drawn)	-3	-2	nt	nt	2	nt
CCCCn1nnnc1C(c1ccccc1)N1CCCN(Cc2ccc(F)cc2)CC1 (stereo not drawn)	-4	-2	nt	nt	-4	nt
O=C1CCc2cc(S(=O)(=O)N3CCC(C(=O)NC4CCCCCCC4)CC3)ccc2N1	-3	3	68*	1	-1	-12
O=C(c1ccco1)N1CCN(CC(O)COc2ccc3oc4ccccc4c3c2)CC1 (stereo not drawn)	-11	7	-3	3	14*	-2
O=C1/C(=C/c2ccco2)Oc2c1ccc(O)c2CN1CCCCC1	4	8	-19	-4	2	7
O=C(COC(=O)CCS(=O)(=O)c1ccccc1)NNC(=O)c1ccc([N+](=O)[O-])cc1	-4	-1	-3	-9	-6	nt
COc1ccc(S(=O)(=O)N2c3ccc(F)cc3CCC2C)cc1 (stereo not drawn)	9	-6	14	0	-5	nt
COc1cccc(C2SCC(=O)N2c2ccc(C)cc2)c1OC (stereo not drawn)	-5	-4	-25	-18	4	-8
Cc1c(Cl)c([N+](=O)[O-])nn1CC(=O)NC1CCCCC1	-2	3	99*	6	-5	13
CCCC(=O)N1CCN(c2ccc(NC(=O)c3ccc([N+](=O)[O-])o3)cc2Cl)CC1	27*	0	-2	3	-6	-3
CN1CCN(CC(=O)N2CCn3c4c(c5cc(C6CCCCC6)ccc53)CCCC42)CC1 (stereo not drawn)	5	23*	-33	-5	-6	0
CC(C)N1C(=O)S/C(=C\c2ccc(-c3ccc(Cl)c(C(=O)O)c3)o2)C1=O	7	7	0	-10	6	nt
Cn1c(/C=C/c2ccccc2)nc2ccccc21	1	2	25	-6	2	-4
CCOC(=O)Nc1ccc2nc(-c3cscn3)[nH]c2c1	2	6	-12	-13	5	nt
COc1cccc(/C(C)=N/NS(=O)(=O)c2ccc(Cl)cc2)c1	2	-1	54*	10	-1	-1
COc1ccc(C2=NNC(c3ccco3)=Nc3ccc(F)cc32)cc1	-14	1	54*	-3	3	-3
SMILES	NOD2 RIPK2 PPI	ABHD5 PLIN5 PPI	CRFR2-BP antag	TLR9-MyD88 block	HTR2A ag	TLR4-MyD88 BLA
CCCS(=O)(=O)N1CCCC(C(=O)NCCCN(CC)c2cccc(C)c2)C1 (stereo not drawn)	-9	-5	94*	-18	-1	-16
COc1ccc(C(O)c2ncc(-c3ccc4ccccc4c3)[nH]2)cc1F (stereo not drawn)	0	-3	nt	nt	6	nt
Nc1cc(OC(=O)c2ccco2)nn1S(=O)(=O)c1ccc(F)cc1	-2	-5	58*	-6	4	11
Cc1ccc(NC(=O)C2CCCN2C(=O)c2cccs2)cc1C (stereo not drawn)	2	3	54*	-15	4	nt
CC(=O)c1c(N2CCCCC2)nc(=S)n(Cc2ccccc2)c1C	4	-6	108*	-12	-1	-3
Cc1ccc(C(=O)N/C(=C\c2ccc(-c3cc(Cl)ccc3Cl)o2)C(=O)NCc2cccnc2)cc1	-5	2	-9	-5	-4	3
Cc1ccc(C(=O)OCn2nnc3ccccc3c2=O)cc1[N+](=O)[O-]	3	9	79*	-6	-1	-2
CCc1nc2c(OCC3COc4ccccc4O3)cccn2c1N(C)C(=O)c1ccc(OC)cc1 (stereo not drawn)	5	2	nt	nt	-2	nt
CN(CC(=O)Nc1ccc2c(c1)OCCO2)CC(=O)Nc1ccc(F)c(F)c1F	-3	-5	68*	-7	-4	nt
COc1ccccc1/C=C/C(=O)N1CCOCC1	8	-3	85*	-10	-1	-3
CCOC(=O)c1cc2c(=O)c3cc(C)ccc3oc2nc1C	2	-4	67*	0	-9	nt
Cc1cccc(C)c1NC(=O)C1C(c2ccccc2)=Nc2ccccc2N1C(=O)c1cnccn1 (stereo not drawn)	-9	0	nt	nt	3	nt
COc1cc(Cn2c3ccc(NC(=O)CC(C)C(F)(F)F)cc3c(=O)n2C)ccc1F (stereo not drawn)	7	-8	nt	nt	3	nt
COc1ccc(C(c2nnnn2Cc2ccccc2)N2CCN(c3ccccc3)CC2)cc1 (stereo not drawn)	-2	1	57*	-11	-6	4
C#CCOCCOCCOCCNc1nc(N2CCN(C(=O)CCCCCCCCCCNC(=O)[C@H](CCCCN)n3cc(C)nn3)CC2)nc(N2CCN(C(=O)CCCCCCCCCCNC(=O)[C@H](CCCN=C(N)N)n3cc(C[C@@H](C)CC)nn3)CC2)n1	nt	nt	-126	nt	nt	nt
COC(=O)c1cc(C#N)c(N(C)Cc2ccccc2)nc1C	-3	-3	62*	8	3	-3

Bioassay records from PubChem BioAssay.
